Experiment [1] concerns Wnt5a (protein binding on small-molecule microarray). The experiment can be described thus: small molecules binding Wnt5a protein – biophysical, small-molecule microarray, 635/667 nm fluorescence, primary screen (AID 1142).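 Note: fluorescence read at 667 nm with signal to noise per printed feature.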 The conditions noted are these: 635 nm fluorescence, higher = more signal.
A short description of experiment [2]: ATP-based viability of Huh7 replicon cells – cell-based, CellTiter-Glo luminescence, basal, 48 h, cytotoxicity control for HCV replication inhibitor project, primary screen (AID 1143).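 Note: Huh7 hepatoma cells carrying a hepatitis C replication reporter with no stimulus; test concentration not given here.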 The conditions noted are these: higher = more signal, called active from +8 up or from −8 down. (In general: In antiviral work, replicon cells carry a viral genome segment that copies itself.)

The nature of experiment [3]: Pseudomonas biofilm growth suppression – PAO1 strain, BacTiter-Glo luminescence, LB-PBS, primary screen (AID 1144). The note with it: P. aeruginosa PAO1 biofilm, 12 h, higher = more signal.
Experiment [4] is described as follows: basal CRE-LacZ reporter activity in PC12 – cell-based, unstimulated, primary screen (AID 1145). The note with it: no forskolin, luminescence, 4.5 h, higher = more signal, called active from +8 up or from −8 down.
A short description of experiment [5]: forskolin-driven CRE-LacZ activity in PC12 – cell-based, CRE-LacZ reporter, forskolin-stimulated, primary screen (AID 1146).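 Note: PC12 cells with 6xCRE LacZ reporter stimulated by forskolin 10 µM; beta-galactosidase reporter signal reflecting CREB driven transcription.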 The conditions noted are these: luminescence, 4.5 h, higher = more signal, called active from +8 up or from −8 down.
Experiment [6] concerns the target Streptavidin (Streptomyces avidinii) (UniProt P22629). The experiment can be described thus: compounds binding control protein streptavidin – biophysical, small-molecule microarray, 635/667 nm fluorescence, artefact control for SMM compound annotation, primary screen (AID 1147).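 Note: signal reflects streptavidin binding to arrayed compounds as a control protein.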 The conditions noted are these: higher = more signal.
A short description of experiment [7]: probe aInhba binding on compound microarray – biochemical, small-molecule microarray, 635/667 nm fluorescence, primary screen (AID 1148).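 Note: score merges 667nm spot fluorescence with signal-to-noise for antibody binding to printed compounds.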 The note with it: higher = more signal.
Experiment [8] addresses Torsin-1A (Homo sapiens) (UniProt O14656). The experiment in a line: TOR1A wild-type binding on microarray – cell lysate, small-molecule microarray, lysate, 635/667 nm, primary screen (AID 1149). The note with it: COS7 hTOR1A-WT lysate, 635 nm fluorescence, higher = more signal.
For experiment [9] the target is unchanged. The experiment in a line: torsin A mutant lysate binding on microarrays – cell lysate, small-molecule microarray, COS7 lysate, 635/667 nm fluorescence, primary screen (AID 1150).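 Note: score pools 667 nm emission and signal to noise measuring lysate protein binding.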 The conditions noted are these: COS7 hTOR1A mutant lysate, 635 nm fluorescence, higher = more signal.
The test system of experiment [10] is Sonic hedgehog protein (Shh). The experiment can be described thus: Sonic hedgehog microarray binding compounds – biochemical, small-molecule microarray, 635/667 nm fluorescence, primary screen (AID 1151).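 Note: Shh protein binding to compounds spotted on small-molecule microarray slides; score combines spot fluorescence intensity with signal-to-noise across triplicate slides.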 The note with it: 635 nm fluorescence, higher = more signal.
Experiment [11] is described as follows: optical density shifts of acrAB sulA E. coli – strain DRC41, OD650, 48 h, E. coli filamentation inducer project, primary screen (AID 1152).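 Note: E. coli MC1000 strain DRC41 lacking acrAB efflux pump and sulA.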 The conditions noted are these: higher = more signal, called active from +8 up or from −8 down.
Experiment [12] in a line: probe aLefty1 binding on compound microarray – biochemical, small-molecule microarray, 635/667 nm fluorescence, primary screen (AID 1153).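 Note: score merges spot fluorescence with signal-to-noise ratio from the scanned slide images.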 The conditions noted are these: higher = more signal.
The nature of experiment [13]: plasmodial surface anion channel blockers, osmotic lysis – cell-based, P. falciparum Indochina, OD700, 1 h, primary screen (AID 1154). The conditions noted are these: P. falciparum Indochina infected RBC osmotic lysis, higher = more signal, called active from +8 up or from −8 down.
Experiment [14] is described as follows: plasmodial surface anion channel blockers, osmotic lysis – cell-based, P. falciparum Indochina, OD700, 2 h, primary screen (AID 1155).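 Note: lysis reports solute entry through the parasite surface anion channel PSAC.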 The note with it: P. falciparum Indochina infected erythrocytes, higher = more signal, called active from +8 up or from −8 down.
The nature of experiment [15]: changes in parasitized red cell lysis, either direction – P. falciparum Indochina, OD700, 3 h, PSAC antagonist project, primary screen (AID 1156). The note with it: P. falciparum-infected erythrocytes, osmotic lysis, higher = more signal, called active from +8 up or from −8 down.
The nature of experiment [16]: plasmodial surface anion channel blockers, osmotic lysis – cell-based, P. falciparum Indochina, OD700, 18 h, primary screen (AID 1157). The note with it: P. falciparum Indochina infected erythrocytes, osmotic lysis OD700, 18 h; higher = more signal, called active from +8 up or from −8 down.
Experiment [17] is described as follows: S6 kinase pathway phospho-S6 level changes – cell-based, A549, cytoblot, luminescence, serum-stimulated, primary screen (AID 1158).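 Note: serum-stimulated A549 lung adenocarcinoma cells; signal is phosphorylated S6 detected by cytoblot immunostaining with HRP secondary.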 The note with it: 5 h, higher = more signal.
Experiment [18] addresses NADPH oxidase 2 (Homo sapiens) (UniProt P04839). The experiment can be described thus: compounds shifting NOX2 Amplex Red fluorescence – cell-based, HEK293-NOX2, PMA-stimulated, NOX inhibitor project, primary screen (AID 1159). Note: test concentration not given here. The note with it: 45 min, higher = more signal, called active from +8 up or from −8 down.
Experiment [19] addresses NADPH oxidase 4 (Homo sapiens) (UniProt Q9NPH5). The experiment can be described thus: compounds shifting NOX4 Amplex Red fluorescence – cell-based, HEK293-NOX4, tetracycline-induced, NOX inhibitor project, primary screen (AID 1160). The note with it: HEK293-NOX4, Amplex Red H2O2 fluorescence, 45 min; higher = more signal, called active from +8 up or from −8 down.
For experiment [20], the target named is NADPH oxidase 5 (Homo sapiens) (UniProt Q96PH1). The experiment can be described thus: compounds shifting NOX5 Amplex Red fluorescence – cell-based, HEK293-NOX5, NOX inhibitor project, primary screen (AID 1161). The note with it: HEK293-NOX5, ionomycin, 45 min, higher = more signal.
Sequence of NADPH oxidase 5 (Homo sapiens) (Q96PH1 whole entry, looked up): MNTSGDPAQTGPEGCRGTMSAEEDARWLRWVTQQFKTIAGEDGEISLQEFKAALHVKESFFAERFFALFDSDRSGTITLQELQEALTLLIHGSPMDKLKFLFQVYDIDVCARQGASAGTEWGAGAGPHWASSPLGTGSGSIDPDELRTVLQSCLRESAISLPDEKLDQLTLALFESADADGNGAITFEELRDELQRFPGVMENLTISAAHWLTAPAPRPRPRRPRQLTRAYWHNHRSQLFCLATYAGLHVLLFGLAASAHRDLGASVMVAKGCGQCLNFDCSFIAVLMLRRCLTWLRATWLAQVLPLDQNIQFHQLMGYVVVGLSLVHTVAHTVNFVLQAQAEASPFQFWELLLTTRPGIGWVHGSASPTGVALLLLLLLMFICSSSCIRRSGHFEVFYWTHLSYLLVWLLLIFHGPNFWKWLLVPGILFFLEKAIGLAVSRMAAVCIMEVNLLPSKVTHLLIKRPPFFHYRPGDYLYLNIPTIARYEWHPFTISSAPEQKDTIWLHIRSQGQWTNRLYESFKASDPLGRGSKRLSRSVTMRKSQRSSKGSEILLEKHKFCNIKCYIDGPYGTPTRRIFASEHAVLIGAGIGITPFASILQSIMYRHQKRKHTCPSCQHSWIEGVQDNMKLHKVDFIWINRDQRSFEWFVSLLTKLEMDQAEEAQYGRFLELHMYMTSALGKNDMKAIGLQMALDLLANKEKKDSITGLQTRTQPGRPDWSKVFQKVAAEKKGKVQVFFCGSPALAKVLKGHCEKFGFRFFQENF

Results on 4 molecules are retold here after PubChem BioAssay.

Activity calls are given as the source filed them. Unless noted, the rule behind the calls is not given here.

Sequence of NADPH oxidase 2 (Homo sapiens) (P04839 whole entry, looked up): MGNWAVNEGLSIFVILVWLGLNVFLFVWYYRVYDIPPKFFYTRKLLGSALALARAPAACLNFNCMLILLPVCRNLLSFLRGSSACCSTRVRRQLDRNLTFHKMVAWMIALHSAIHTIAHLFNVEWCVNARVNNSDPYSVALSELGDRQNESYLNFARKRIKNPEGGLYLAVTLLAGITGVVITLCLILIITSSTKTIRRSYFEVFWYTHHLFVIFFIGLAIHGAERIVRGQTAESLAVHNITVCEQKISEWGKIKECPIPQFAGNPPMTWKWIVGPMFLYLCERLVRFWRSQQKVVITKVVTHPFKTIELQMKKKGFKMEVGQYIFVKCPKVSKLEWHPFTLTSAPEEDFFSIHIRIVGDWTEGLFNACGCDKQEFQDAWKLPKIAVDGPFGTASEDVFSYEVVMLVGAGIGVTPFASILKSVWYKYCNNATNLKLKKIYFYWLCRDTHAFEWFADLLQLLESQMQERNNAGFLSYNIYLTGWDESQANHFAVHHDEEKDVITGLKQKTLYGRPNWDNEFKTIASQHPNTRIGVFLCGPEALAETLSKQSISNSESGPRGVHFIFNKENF
Sequence of Torsin-1A (Homo sapiens) (O14656 whole entry, looked up): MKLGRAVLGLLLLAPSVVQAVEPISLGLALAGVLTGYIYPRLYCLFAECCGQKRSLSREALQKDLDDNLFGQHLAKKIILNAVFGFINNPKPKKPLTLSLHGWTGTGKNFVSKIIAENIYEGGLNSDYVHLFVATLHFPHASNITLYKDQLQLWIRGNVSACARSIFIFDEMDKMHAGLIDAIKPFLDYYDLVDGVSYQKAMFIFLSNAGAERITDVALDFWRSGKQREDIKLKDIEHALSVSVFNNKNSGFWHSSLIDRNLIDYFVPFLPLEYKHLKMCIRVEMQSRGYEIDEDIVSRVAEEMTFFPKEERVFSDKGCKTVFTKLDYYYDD
Sequence of Streptavidin (Streptomyces avidinii) (P22629 whole entry, looked up): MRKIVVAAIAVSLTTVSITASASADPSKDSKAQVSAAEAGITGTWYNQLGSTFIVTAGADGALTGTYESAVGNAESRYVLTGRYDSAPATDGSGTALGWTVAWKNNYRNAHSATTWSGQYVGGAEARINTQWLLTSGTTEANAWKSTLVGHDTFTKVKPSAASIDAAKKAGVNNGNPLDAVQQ
Sequence of NADPH oxidase 4 (Homo sapiens) (Q9NPH5 whole entry, looked up): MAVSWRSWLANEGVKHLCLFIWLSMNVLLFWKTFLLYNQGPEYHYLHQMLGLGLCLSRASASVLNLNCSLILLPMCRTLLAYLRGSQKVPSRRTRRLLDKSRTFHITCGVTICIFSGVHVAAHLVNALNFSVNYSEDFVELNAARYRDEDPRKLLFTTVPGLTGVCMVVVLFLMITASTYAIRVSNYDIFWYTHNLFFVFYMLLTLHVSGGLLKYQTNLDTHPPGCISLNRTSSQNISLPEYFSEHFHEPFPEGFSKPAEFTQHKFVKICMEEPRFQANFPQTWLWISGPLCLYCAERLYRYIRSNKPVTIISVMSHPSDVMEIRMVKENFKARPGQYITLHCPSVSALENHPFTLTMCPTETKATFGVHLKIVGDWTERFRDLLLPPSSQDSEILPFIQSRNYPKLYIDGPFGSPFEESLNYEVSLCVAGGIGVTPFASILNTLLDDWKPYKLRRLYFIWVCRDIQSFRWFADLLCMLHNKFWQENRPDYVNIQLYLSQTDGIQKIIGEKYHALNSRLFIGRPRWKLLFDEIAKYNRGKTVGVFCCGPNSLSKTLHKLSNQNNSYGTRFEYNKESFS

In the case of `CC(C)=NO[C@@H](C)c1cn([C@H](CO)Cc2ccccc2)nn1`, the composite z-score is 0.0949 in [1]; 0.561 in experiment [6]; -0.0681 in experiment [7]; 0.818 with Torsin-1A (Homo sapiens) [8]; 0.39 with Torsin-1A (Homo sapiens) [9]; 0.469 in experiment [10]. The same molecule showed a composite z-score in experiment [12] of 0.423. The z-score in [2] is -0.172 (inactive); in experiment [3], -0.643 (inactive); in experiment [4], 0.573 (inactive); in experiment [5], -0.537 (inactive); in experiment [11], -1.99 (inactive); in experiment [13], -0.407 (inactive). For the same molecule, the z-score in [14] is -1.7 (inactive); in experiment [15] it was -0.222 (inactive); in experiment [16] it was -1.75 (inactive); in [17] it was 1.54; in [18], -0.689 (inactive); in [19], 0.0692 (inactive). In addition, in [20], the z-score came out at 0.628.
As to `CC(CCN1CCCc2nc(C)c(C)cc21)=NO[C@H](C)c1cn([C@@H]2COC[C@H]2O)nn1`, the composite z-score was 0.395 in experiment [1]; 0.764 in [6]; 0.0906 in experiment [7]; 1.47 with Torsin-1A (Homo sapiens) [8]; 2.3 with Torsin-1A (Homo sapiens) [9]; 0.979 in experiment [10]. The same molecule yielded a composite z-score in experiment [12] of 0.184. Also, the z-score is 0.0307 (inactive) in [2]; 0.392 (inactive) in [3]; -1.12 (inactive) in [4]; -0.181 (inactive) in [5]; 0.686 (inactive) in experiment [11]; 1.65 (inactive) in experiment [13]. Moreover, the z-score in experiment [14] was 0.763 (inactive); in experiment [15], 0.09 (inactive); in experiment [16] it was 0.564 (inactive); in [17] it was -0.607; in [18], -0.61 (inactive); in experiment [19] it was -0.259 (inactive). The z-score in experiment [20] turned out to be 0.371.
For `CC(=O)OC[C@H]1O[C@H](CC=NOC(C)CN2CCCc3nc(C)c(C)cc32)C=C[C@@H]1OC(C)=O` (stereo not given in full), the composite z-score in [1] is 0.417; in [6], -0.0656; in experiment [7], -0.0221; with Torsin-1A (Homo sapiens) [8] it was 1.19; in the experiment with Torsin-1A (Homo sapiens) [9], -0.0919; in experiment [10], 1.1. This molecule had a composite z-score in experiment [12] of -0.0222. For the same molecule, the z-score in [2] was 0.169 (inactive); in experiment [3], 0.649 (inactive); in experiment [4] it was -0.961 (inactive); in [5], 0.0009 (inactive); in experiment [11], 0.134 (inactive); in experiment [13] it was 1.3 (inactive). For the same molecule, the z-score in [14] was 0.674 (inactive); in experiment [15] it was 0.594 (inactive); in [16], 0.588 (inactive); in [17], -0.597; in experiment [18] it was -2.12 (inactive); in experiment [19] it was -2.2 (inactive). In [20], the z-score is -0.898.
On to `O=C1[C@H]2[C@H]3[C@H](O)[C@H](O)CC(=NOC[C@@H](O)COCc4ccco4)[C@@H]3CC[C@H]2C(=O)N1C1CCCCC1`, for which the composite z-score in experiment [1] was 0.124; in experiment [6] it was -0.256; in [7], -0.195; with Torsin-1A (Homo sapiens) [8], 3.38; with Torsin-1A (Homo sapiens) [9] it was 1.25; in experiment [10] it was 1.94. In experiment [12], this molecule gave a composite z-score of 0.0616. In addition, the z-score was -0.234 (inactive) in experiment [2]; 0.321 (inactive) in [3]; 3.23 (inactive) in experiment [4]; 0.148 (inactive) in experiment [5]; 0.38 (inactive) in experiment [11]; 7.07 (inactive) in experiment [13]. For the same molecule, the z-score is 0.409 (inactive) in experiment [14]; 0.347 (inactive) in [15]; 0.329 (inactive) in experiment [16]; -0.9 in [17]; -0.0721 (inactive) in [18]; 0.721 (inactive) in experiment [19]. For the same molecule, the z-score in experiment [20] was found to be 0.475.
